Experimental data taken from PubChem BioAssay (NCI).
The panel holds about 79,000 compounds, 15% with a hit somewhere; the sample as a whole holds those more often. Active and inactive are the calls of the source. Cut-off read from the data, not from the text of the source: active = growth inhibition above about 70%; inactive = the rest.

Columns and labels:
[1] = NCI Yeast Anticancer Drug Screen. Data for the rad52 strain (AID 147);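 note: 0% = growth of vehicle-treated control cultures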; details: S. cerevisiae rad52 mutant growth inhibition, hits give high values
In short: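 Growth of repair-deficient yeast cells was compared between compound-treated and vehicle-treated cultures to give percent inhibition.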

[2] = NCI Yeast Anticancer Drug Screen. Data for the wt1 strain (AID 149);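 note: 0% = growth of vehicle-treated wt1 cultures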; details: S. cerevisiae wt1 strain (SPY 50644) growth inhibition, hits give high values
In short: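 The wt1 strain was treated with compounds, and growth was compared with vehicle-treated cultures to give inhibition.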

[3] = NCI Yeast Anticancer Drug Screen. Data for the rad50 strain (AID 155);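 note: 0% = growth of vehicle-only cultures of the same strain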; details: S. cerevisiae rad50 strain growth inhibition, hits give high values
In short: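 Cells are treated with compound, grown, and their growth is then scored against vehicle-only cultures of the same repair-deficient yeast strain.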

[4] = NCI Yeast Anticancer Drug Screen. Data for the mec2-1 strain (AID 157); details: S. cerevisiae mec2-1 strain, hits give high values
In short: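 Compounds were applied to mec2-1 yeast cells. Their growth was then compared with that of vehicle-treated cultures to give growth inhibition.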

[5] = NCI Yeast Anticancer Drug Screen. Data for the rad14 strain (AID 159);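 note: 0% = growth of vehicle-treated control cultures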; details: S. cerevisiae rad14 strain growth inhibition, hits give high values
In short: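 Readout: yeast growth inhibition, referenced to vehicle-only cultures. Strain bears a defined alteration in DNA damage repair.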

[6] = NCI Yeast Anticancer Drug Screen. Data for the sgs1 mgt1 strain (AID 161);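 note: 0% = growth of cultures given vehicle only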; details: S. cerevisiae sgs1 mgt1 strain, hits give high values
In short: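 Compounds are added to genetically altered yeast, and growth is compared with cultures given vehicle alone to give percent inhibition.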

[7] = NCI Yeast Anticancer Drug Screen. Data for the CLN2oe strain (AID 163);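 note: 0% = growth of vehicle-only control cultures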; details: S. cerevisiae CLN2oe strain, hits give high values
In short: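 Cells of an engineered yeast line with disturbed cell-cycle regulation are treated with compound. Inhibition of growth is then calculated relative to the vehicle-treated reference.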

[8] = NCI Yeast Anticancer Drug Screen. Data for the cln2 rad14 strain (AID 165);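 note: 0% = growth equal to vehicle treated cultures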; details: S. cerevisiae cln2 rad14 strain, hits give high values
In short: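 Strain: cln2 rad14 yeast, altered in cell cycle control and DNA damage repair. Read-out: growth inhibition vs vehicle.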

[9] = NCI Yeast Anticancer Drug Screen. Data for the bub3 strain (AID 167); details: S. cerevisiae bub3 mutant strain, hits give high values
In short: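 Part of a panel of yeast mutants defective in DNA damage repair or cell cycle regulation. Each strain is grown with compound, and inhibition is calculated relative to solvent-treated cultures.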

[10] = NCI Yeast Anticancer Drug Screen. Data for the wt2 strain (AID 169);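 note: 0% = growth of vehicle-treated yeast cultures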; details: S. cerevisiae wt2 strain growth inhibition, hits give high values
In short: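 Growth of compound-treated yeast is measured and expressed as inhibition relative to vehicle-only controls.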

[11] = NCI Yeast Anticancer Drug Screen. Data for the mlh1 strain (AID 171);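 note: 0% = growth of vehicle-treated control cultures of the same strain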; details: S. cerevisiae mlh1 strain growth inhibition, hits give high values
In short: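 Test agents were incubated with yeast bearing a defined DNA damage repair or cell cycle control alteration; values are growth inhibition normalised to vehicle-treated cultures.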

[12] = NCI Yeast Anticancer Drug Screen. Data for the sgs1 strain (AID 173);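 note: 0% = growth of vehicle-only control cultures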; details: S. cerevisiae sgs1 mutant, hits give high values
In short: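 Strain with an altered DNA repair or cell cycle pathway exposed to compound. Growth then measured. Value = inhibition versus vehicle control.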

[13] = NCI Yeast Anticancer Drug Screen. Data for the mlh1 rad18 strain (AID 175); details: S. cerevisiae mlh1 rad18 strain growth inhibition, hits give high values
In short: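 A repair-deficient yeast strain is exposed to test compound, and growth is scored relative to vehicle-treated controls.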

[14] = at 5.0 µM (retest, dose inferred, filed as 0.5)
[15] = at 50.0 µM (retest, dose inferred, filed as 5.0)

Measured: growth inhibition

CC1=C(O)C(=O)C=C2C1=CC=C1[C@@]2(C)CCC2(C)[C@@H]3C[C@@H](C)C(=O)C[C@]3(C)CC[C@]12C (stereo partly drawn)
active: [1]; at 11.0 µM 98% | [1]; at 33.0 µM 98% | [1]; at 100.0 µM 96% | [2]; at 11.0 µM 96% | [2]; at 33.0 µM 97% | [2]; at 100.0 µM 96% | [3]; at 11.0 µM 96% | [3]; at 33.0 µM 97% | [3]; [15] 97% | [3]; at 50.0 µM 88.3% | [3]; at 100.0 µM 97% | [4]; at 11.0 µM 97% | [4]; at 33.0 µM 98% | [4]; [15] 99% | [4]; at 50.0 µM 90.5% | [4]; at 100.0 µM 96% | [5]; at 11.0 µM 94% | [5]; at 33.0 µM 97% | [5]; at 100.0 µM 95% | [6]; [15] 96% | [6]; at 50.0 µM 87.3% | [7]; at 11.0 µM 98% | [7]; at 33.0 µM 98% | [7]; at 100.0 µM 95% | [8]; [15] 97% | [8]; at 50.0 µM 86.5% | [9]; at 11.0 µM 96% | [9]; at 33.0 µM 97% | [9]; [15] 97% | [9]; at 50.0 µM 87.9% | [9]; at 100.0 µM 96% | [10]; at 11.0 µM 93% | [10]; at 33.0 µM 97% | [10]; at 100.0 µM 96% | [11]; at 11.0 µM 95% | [11]; at 33.0 µM 98% | [11]; at 100.0 µM 96% | [12]; at 11.0 µM 96% | [12]; at 33.0 µM 97% | [12]; at 100.0 µM 96% | [13]; [15] 97% | [13]; at 50.0 µM 88.2%
inactive: [1]; at 1.2 µM 41% | [1]; at 3.7 µM 58% | [2]; at 1.2 µM 9% | [2]; at 3.7 µM 8% | [3]; at 1.2 µM 11% | [3]; at 3.7 µM 28% | [3]; [14] 4% | [4]; at 1.2 µM 5% | [4]; at 3.7 µM 24% | [4]; [14] 4% | [5]; at 1.2 µM -26% | [5]; at 3.7 µM -13% | [6]; [14] 16% | [7]; at 1.2 µM -13% | [7]; at 3.7 µM 10% | [8]; [14] 35% | [9]; at 1.2 µM -19% | [9]; at 3.7 µM -6% | [9]; [14] 38% | [10]; at 1.2 µM 0% | [10]; at 3.7 µM 0% | [11]; at 1.2 µM 14% | [11]; at 3.7 µM 31% | [12]; at 1.2 µM 17% | [12]; at 3.7 µM 42% | [13]; [14] 41%
